In the library only some 6.5% were active in any assay of this set; here they are far more common.
TGFb SMAD3 inh – inhibitors of TGF-b signaling; HepG2 CAGA-GFP TGF-b/SMAD3 reporter, GFP fluorescence, 18 h; TGF-beta stimulated, 500 pg/mL final; Potency, µM (highest dose often 46.1 µM), without a hit: at the top dose activity, negative = inhibition, most hits filed as inhibitors; 410,000 tested, 1.2% active; AID 588855; also: potency is read from the fitted curve at half-maximal effect; % is scaled to controls: 0 for no effect and ±100 for the full control effect; nearly all actives have a fitted effect of over 65% in size
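Per well, imaged GFP fluorescence of HEPG2 CAGA-GFP cells gives the signal; cells get compound, then TGF-beta (500 pg/mL final), 18 h at 37 degrees C; %Activity versus -TGF-beta and +DMSO controls.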
IL1B secr inh – inflammasome signaling inhibition, IL-1 beta readout; THP-1 LPS/ATP IL-1B secretion, AlphaLISA, 16 h; active compounds read low; activity change, % at 57.5 µM; 360,000 tested, 4.7% active; in the data active = activity change below about -50%; inconclusive = mostly about -30% to -49%; also: % is scaled to controls: 0 for no effect and ±100 for the full control effect
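THP-1 cells pretreated 1 hr with compounds (up to 57.5 uM final), then stimulated with LPS (250 ng/mL final) plus ATP (1.25 mM final); secreted IL-1B measured by AlphaLISA after 16 hr, decreased signal indicating inhibition.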
HT1080 IDH1KD tx – HT-1080 IDH1 knockdown cell toxicity (counter line); HT-1080 IDH1 knockdown viability, ATP luminescence, 48 h; Potency, µM (titrated, usually from 46.1 µM), for the others: top-dose activity, negative = toxicity, most hits filed as cytotoxic; 360,000 tested, 2% active; AID 686971;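 also: potency is read from the fitted curve at half-maximal effect; 0% = DMSO wells and -100% = cell-free medium wells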
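Knockdown cells (IDH1KD HT-1080) received compounds 2 h after plating at 750 cells/well and were kept 48 h at 37 °C in 5% FBS RPMI. A CellTiter-Glo luminescence read gave % activity for curve fitting.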
HT1080NT lethal – kills 2HG-producing HT-1080-NT fibrosarcoma cells; HT-1080-NT fibrosarcoma viability, CellTiter-Glo ATP luminescence, 48 h; Potency, µM (series often up to 46.1 µM), for inactives: at the top dose activity, negative = less viability, actives largely listed as cytotoxic; 360,000 tested, 1.6% active;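 also: NT is the 2HG producing partner of a matched IDH1 knockdown line; potency is read from the fitted curve at half-maximal effect; 0% = DMSO-treated cells and -100% = media-only wells without cells; nearly all actives have a fitted effect of over 55% in size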
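Viability of the 2HG-overproducing fibrosarcoma line after 48 hours of compound exposure at 37 degrees C was determined by luminescence with CellTiter-Glo, and concentration-effect curves were then fitted and categorized.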
HepG2 tox – HepG2 cytotoxicity, counter-screen for TGF-b inhibitors; HepG2 CAGA-GFP viability, ATP luminescence, 18 h; Potency, µM (top dose mostly 46.1 µM), inactives show top-dose activity change, negative = cytotoxicity, hits mostly cytotoxic; 410,000 tested, 0.76% active; AID 588856; also: potency is read from the fitted curve at half-maximal effect
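HepG2 CAGA-GFP cells (1000/well, DMEM with 1% FBS) received compound, then TGF-beta at 500 pg/mL final, and were incubated 18 hours at 37 degrees C. Viability was read by CellTiter-Glo luminescence. Media-only wells were set as complete cell-killing and DMSO as no toxicity.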
Giardia kill – kills Giardia lamblia; Giardia lamblia trophozoite viability; activity change, % at 7.66 µM, hits read low; 340,000 tested, 0.15% active; in the data active = activity change below about -80%; inconclusive = between about -30% and that limit;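 also: parasites exposed to compound for two days anaerobically before the ATP read; % is scaled to controls: 0 for no effect and ±100 for the full control effect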
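Luminescent ATP signal served as the viability read-out, measured 15-30 min after adding ATP detection reagent to trophozoites that had been incubated with compounds for 48 hrs at 37 deg C anaerobically at 100 cells/well.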
Starred values were filed as active, the others as inactive; ? = inconclusive; / = no result given; ! = not active in a repeat; [ ] = another dose, or the depositor's remark. Unless noted, calls follow the shape of the dose curve; as a rule, active = well fitted curve in the direction sought with a large enough effect; inconclusive = small, poorly fitted or top-dose-only effect, or another doubt; inactive = no such curve, though single readings can be large; an effect the other way counts as inactive or inconclusive.

SMILES	TGFb SMAD3 inh	IL1B secr inh	HT1080 IDH1KD tx	HT1080NT lethal	HepG2 tox	Giardia kill
CCC12OC(=N)C(C#N)(C1C)C(C#N)(C#N)C(c1ccccc1)O2 (stereo unspecified)	7.4%	6.8	3.8%	1.6%	-9.7%	-4.7
CCCN(C(=O)CSc1ncnc2sccc12)c1c(N)n(Cc2ccccc2)c(=O)[nH]c1=O	-0.2%	10.1	1.7%	6.6%	-0.2%	-20.6
Cn1c(NCc2ccccc2)nc2cc(-c3ccccc3)sc2c1=O	-5.4%	50.7	2.0%	9.4%	-8.5%	/
O=S1(=O)C=C(Sc2nc3ccccc3s2)c2ccccc21	2.82µM*	-66.3*	2.59µM*	2.31µM*	11.2µM*	-20.2
O=C(CN1C(=O)c2ccccc2C1=O)Nc1ccc(N2CCOCC2)cc1	6.9%	6.0	8.8%	4.7%	8.1%	-1.2
O=C(CC(=O)N/N=C/c1ccccc1O)NCc1cccnc1	-24.2%	30.2	-22.7%	-19.1%	-29.6%	4.0
O=C(Nc1cccc(Cl)c1)Nc1cccc(Cl)c1	-15.8%	-21.0	-20.7%	?	-19.9%	-6.9
Cc1c(C(=O)N2CCC(C)CC2)oc2ccc3c(c12)C(O)CC1(CCCCC1)O3 (stereo unspecified)	?	-20.6	9.2µM*	?	-14.9%	-18.4
CN(C)CC(C)(C)CNS(=O)(=O)c1ccc(Cl)c(Cl)c1	-8.7%	-53.8*!	16.4µM*!	-23.2%	0.2%	17.1
COc1cc(C(=O)NCC2(N(C)C)CCCCC2)ccc1OCc1ccccc1	10.5%	-16.6	9.2µM*	?	-25.1%	-5.3
Cc1cc(NC(=O)c2cccn2-c2nnc(N3CCCCC3)s2)ccc1Br	8.91µM*	/	/	/	-52.3%	/
O=C(Nc1cc(Cl)ccc1O)c1snnc1-c1ccccc1	?	-90.1*	?	-3.0%	-5.2%	-14.2
CCOC(=O)c1ccc(NC(=O)Nc2ccccn2)cc1	-14.2%	6.4	-10.8%	-15.9%	-6.1%	-15.0
O=C(CSc1nnnn1Cc1ccccc1)NC1CCCCC1	6.1%	43.2	-0.5%	2.1%	5.8%	6.3
O=C1[C@@H]2Cc3c([nH]c4ccccc34)CN2C(=O)CN1CCCO	19.4%	-1.6	-0.5%	0.2%	0.9%	5.0
N#C/C(=C\c1ccc(-c2ccc(Cl)c(C(=O)O)c2)o1)c1nc2ccccc2[nH]1	31.3%	/	/	/	2.4%	/
O=S1(=O)CC(N2CCN(Cc3ccccc3F)CC2)CN1Cc1cn(Cc2ccc(Cl)cc2)nn1 (stereo unspecified)	/	-1.5	-10.8%	-2.0%	/	/
CCOC(=O)c1cnc2c(C)cc(C)cc2c1NCCCN1CCOCC1	-8.0%	-70.8*	-6.6%	-4.8%	-15.7%	-14.4
O=C(C1CCCN(S(=O)(=O)c2ccc(Br)cc2)C1)N1CCN(Cc2ccccc2)CC1 (stereo unspecified)	?	-52.4*	-17.4%	6.1%	-13.4%	-1.9
Cc1ccc(S(=O)(=O)NCCOCCNS(=O)(=O)c2ccc(C)cc2)cc1	-0.9%	-0.3	-1.3%	0.1%	-71.9%	1.3
COc1ccc(Cn2cc(CN3CC(N4CCN(Cc5ccccc5F)CC4)CS3(=O)=O)nn2)cc1 (stereo unspecified)	/	7.9	23.1µM*	-4.7%	/	/
Cc1ccc(/C=N/NC(=O)CNC(=O)c2ccc(S(=O)(=O)N(C)C)cc2)o1	1.6%	8.9	3.3%	7.2%	0.9%	-14.4
CC(C)COc1ccc(/C(=N/O)c2ccccc2)cc1	?	-78.9*	0.6%[9.24 µM]	?	-96.2%	-12.6
Cc1ccc(-c2cc(C(=O)OCC(=O)c3ccccc3)c3cccc(Cl)c3n2)cc1	10.8%	/	/	/	-2.3%	/
Cc1ccc([C@@H]2C[C@H]3[C@@H](CN2S(=O)(=O)c2ccc(C)cc2)C(=O)C[C@@H](c2ccccc2)N3S(=O)(=O)c2ccc(C)cc2)cc1	6.8%	29.5	-8.6%	3.8%	2.3%	/
SMILES	TGFb SMAD3 inh	IL1B secr inh	HT1080 IDH1KD tx	HT1080NT lethal	HepG2 tox	Giardia kill
C#CC(=O)N(c1cc(OC)ccc1OC)C(C(=O)NC1CCCC1)c1cccs1 (stereo unspecified)	?	-120.2*	0.731µM*	0.0731µM*	-83.4%	2.4
C=CCNC(=S)N1CCN(CCNC2=CC(=O)CC(C)(C)C2)CC1	1.0%	5.9	19.6%	13.7%	3.7%	-1.9
CCN(CC)S(=O)(=O)c1ccc(OC)c(NC(=O)c2ccc([N+](=O)[O-])cc2)c1	-2.2%	?	-8.4%	-0.5%	-3.2%	7.5
CC1(C(=O)Nc2cccc(OC(F)(F)F)c2)Cc2c(-c3cccc(C(F)(F)F)c3)ccnc2O1 (stereo unspecified)	?	14.0	?	?	-22.9%	/
CCN(C(=O)CN1C(=O)c2ccc([N+](=O)[O-])cc2C1=O)C1CCCCC1	-4.3%	9.2	-2.0%	1.4%	-11.8%	-1.8
CC1=NN(C(=O)c2cccc(Cn3nc(C)c([N+](=O)[O-])c3C)c2)C(O)(C(F)(F)F)C1 (stereo unspecified)	-9.3%	15.1	5.01µM*	7.94µM*	-17.5%	1.0
CCOc1cccc(-c2cc(=O)[nH][nH]2)c1	4.3%	-12.7	0.1%	-5.9%	-4.0%	-0.3
CC(=O)c1cccc(NC(=O)N2CCC(NC(=O)c3ccco3)CC2)c1	-3.1%	-19.1	11.2%	5.0%	-5.1%	-17.7
O=C(/C=C/Nc1ccc(F)cc1Br)c1ccccc1	-2.8%	0.0	?	?	-37.6%	-88.8*
Cc1[nH]n(-c2ncc(-c3ccccc3)s2)c(=O)c1C(c1ccc(Cl)cc1)C(C#N)C#N (stereo unspecified)	?	-63.6*	7.7%	6.6%	-2.0%	-3.3
Cc1ccc2[nH]c3c(NCCN4CCOCC4)ncnc3c2c1	-3.2%	-5.2	-16.0%	-7.8%	1.9%	17.2
CCOC(=O)c1[nH]c2ccccc2c1NC(=O)c1c(F)cccc1F	-9.7%	/	/	/	-19.0%	/
COc1cccc(-c2ccc3c(c2)C2CC3CCN2C(=O)c2ccc(-c3ccccc3)cc2)c1 (stereo unspecified)	-0.3%	-1.5	-14.8%	-9.9%	-18.9%	/
CCCc1ccc(C2=Nn3c(nnc3C(C)C)SC2)cc1	1.2%	-90.8*	?	?	-22.3%	7.0
Cc1cccn2c(=O)c3cc(C(=O)NCCN4CCOCC4)c(=N)n(CCc4ccccc4)c3nc12	-3.7%	-63.4*	0.5%	-11.4%	0.9%	13.2
CCn1ccc2c(OCC(=O)Nc3ccc(C)c(Cl)c3)cccc2c1=O	7.08µM*	/	/	/	-36.6%	/

Assay outcomes deposited in PubChem by National Center for Advancing Translational Sciences (NCATS).
